Laboratory results reported in the supplement of paper PMC9446081.
± gives the standard deviation of the averaged measurements.

What was measured:
Assay in all cases: relative enzymatic activity vs untreated control (fraction); higher = less inhibition
Conditions in all cases: 100 µM; incubation time: 2 h at 37 C
[1] = tested on: DNA gyrase
Method: (§1)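 In vitro enzymatic inhibition assays (ProFoldin kits) for 12 purified essential E. coli enzymes or complexes, each treated with 218 active antibacterial compounds at 100 µM for 2 h at 37°C. Read-outs were fluorescence or absorbance (phosphate detection, dye binding), converted to activity via standard curves and expressed relative to untreated DMSO controls.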

[2] = molecular target: DNA helicase (UniProt P0ACB1)
Sequence of DNA helicase (P0ACB1 whole entry): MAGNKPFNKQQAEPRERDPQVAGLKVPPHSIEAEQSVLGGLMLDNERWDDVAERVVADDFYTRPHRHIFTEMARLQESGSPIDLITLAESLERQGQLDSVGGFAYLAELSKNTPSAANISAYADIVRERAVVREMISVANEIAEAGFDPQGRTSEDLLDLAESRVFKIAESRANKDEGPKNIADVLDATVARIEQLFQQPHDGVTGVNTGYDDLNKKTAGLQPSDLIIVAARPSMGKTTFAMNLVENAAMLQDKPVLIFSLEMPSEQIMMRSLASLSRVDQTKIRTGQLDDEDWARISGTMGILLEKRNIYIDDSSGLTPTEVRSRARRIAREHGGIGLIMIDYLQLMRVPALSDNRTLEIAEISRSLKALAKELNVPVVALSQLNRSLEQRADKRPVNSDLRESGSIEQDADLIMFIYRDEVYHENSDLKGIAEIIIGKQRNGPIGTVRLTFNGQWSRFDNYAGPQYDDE
Method: as §1

[3] = molecular target: DNA ligase (UniProt B1XA82)
Sequence of DNA ligase (B1XA82 whole entry): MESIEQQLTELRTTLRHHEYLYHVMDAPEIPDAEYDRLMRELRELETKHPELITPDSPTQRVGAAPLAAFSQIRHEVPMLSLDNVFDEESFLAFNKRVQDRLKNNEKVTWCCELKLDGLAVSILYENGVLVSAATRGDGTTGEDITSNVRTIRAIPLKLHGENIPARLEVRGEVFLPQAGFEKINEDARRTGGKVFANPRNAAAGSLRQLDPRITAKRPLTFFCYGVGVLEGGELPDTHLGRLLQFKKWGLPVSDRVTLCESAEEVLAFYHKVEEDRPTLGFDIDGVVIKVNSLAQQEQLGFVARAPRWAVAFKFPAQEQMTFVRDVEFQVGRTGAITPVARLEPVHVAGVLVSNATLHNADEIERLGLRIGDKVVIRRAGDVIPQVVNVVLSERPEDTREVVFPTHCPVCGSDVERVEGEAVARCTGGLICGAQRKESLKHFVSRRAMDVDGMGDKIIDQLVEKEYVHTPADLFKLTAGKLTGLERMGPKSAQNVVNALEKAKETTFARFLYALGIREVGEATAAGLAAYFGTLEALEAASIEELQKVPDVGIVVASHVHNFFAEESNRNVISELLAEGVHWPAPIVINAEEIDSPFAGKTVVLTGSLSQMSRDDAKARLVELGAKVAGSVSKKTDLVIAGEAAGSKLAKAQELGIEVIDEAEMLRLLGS
Method: as §1

[4] = molecular target: DNA polymerase (UniProt P10443)
Sequence of DNA polymerase (P10443 whole entry): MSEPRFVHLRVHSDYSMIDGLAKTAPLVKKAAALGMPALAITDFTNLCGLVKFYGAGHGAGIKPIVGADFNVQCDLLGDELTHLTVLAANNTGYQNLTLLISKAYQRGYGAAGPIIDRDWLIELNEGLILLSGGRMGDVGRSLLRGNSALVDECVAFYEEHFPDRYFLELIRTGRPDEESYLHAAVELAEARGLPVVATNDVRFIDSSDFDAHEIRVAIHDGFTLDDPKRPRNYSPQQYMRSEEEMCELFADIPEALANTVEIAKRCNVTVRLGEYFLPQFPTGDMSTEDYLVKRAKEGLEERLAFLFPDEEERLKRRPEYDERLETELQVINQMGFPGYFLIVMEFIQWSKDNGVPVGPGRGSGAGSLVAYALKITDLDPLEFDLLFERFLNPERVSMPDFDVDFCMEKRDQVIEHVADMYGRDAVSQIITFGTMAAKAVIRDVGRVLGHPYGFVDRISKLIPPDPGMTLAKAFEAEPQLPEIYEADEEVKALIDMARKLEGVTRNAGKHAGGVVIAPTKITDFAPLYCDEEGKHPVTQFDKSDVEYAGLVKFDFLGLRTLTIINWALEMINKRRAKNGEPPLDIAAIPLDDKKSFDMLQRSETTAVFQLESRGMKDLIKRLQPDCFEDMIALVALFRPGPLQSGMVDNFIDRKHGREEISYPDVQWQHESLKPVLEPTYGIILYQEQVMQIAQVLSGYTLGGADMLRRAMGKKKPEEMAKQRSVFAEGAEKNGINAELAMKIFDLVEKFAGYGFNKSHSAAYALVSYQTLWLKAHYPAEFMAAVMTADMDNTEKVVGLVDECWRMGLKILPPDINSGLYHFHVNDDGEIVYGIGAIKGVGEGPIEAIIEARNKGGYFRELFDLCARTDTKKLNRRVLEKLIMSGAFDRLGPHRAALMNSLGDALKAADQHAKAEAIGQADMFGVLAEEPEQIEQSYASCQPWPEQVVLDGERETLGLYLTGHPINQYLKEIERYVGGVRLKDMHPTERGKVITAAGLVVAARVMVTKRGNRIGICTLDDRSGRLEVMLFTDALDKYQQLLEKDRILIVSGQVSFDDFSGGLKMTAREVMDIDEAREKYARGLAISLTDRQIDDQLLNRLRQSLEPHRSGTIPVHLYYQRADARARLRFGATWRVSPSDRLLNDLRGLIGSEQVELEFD
Method: as §1

[5] = molecular target: DNA primase (UniProt P0ABS7)
Sequence of DNA primase (P0ABS7 whole entry): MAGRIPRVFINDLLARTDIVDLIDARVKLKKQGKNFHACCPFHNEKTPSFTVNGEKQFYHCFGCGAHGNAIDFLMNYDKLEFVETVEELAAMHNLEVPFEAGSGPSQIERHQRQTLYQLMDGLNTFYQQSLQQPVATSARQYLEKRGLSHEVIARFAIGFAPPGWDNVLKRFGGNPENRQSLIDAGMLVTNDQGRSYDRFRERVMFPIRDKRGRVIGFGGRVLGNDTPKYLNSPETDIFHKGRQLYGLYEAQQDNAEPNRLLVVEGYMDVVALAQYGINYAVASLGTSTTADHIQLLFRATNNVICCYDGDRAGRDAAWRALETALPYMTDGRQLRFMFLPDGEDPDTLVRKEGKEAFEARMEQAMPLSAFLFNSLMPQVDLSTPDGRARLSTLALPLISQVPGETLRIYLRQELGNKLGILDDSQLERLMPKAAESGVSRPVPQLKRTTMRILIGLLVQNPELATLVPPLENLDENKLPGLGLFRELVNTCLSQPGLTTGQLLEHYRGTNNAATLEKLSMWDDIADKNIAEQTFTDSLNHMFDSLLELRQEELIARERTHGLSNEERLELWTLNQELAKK
Method: as §1

[6] = molecular target: GlmU (UniProt A7ZTU1)
Sequence of GlmU (A7ZTU1 whole entry, looked up): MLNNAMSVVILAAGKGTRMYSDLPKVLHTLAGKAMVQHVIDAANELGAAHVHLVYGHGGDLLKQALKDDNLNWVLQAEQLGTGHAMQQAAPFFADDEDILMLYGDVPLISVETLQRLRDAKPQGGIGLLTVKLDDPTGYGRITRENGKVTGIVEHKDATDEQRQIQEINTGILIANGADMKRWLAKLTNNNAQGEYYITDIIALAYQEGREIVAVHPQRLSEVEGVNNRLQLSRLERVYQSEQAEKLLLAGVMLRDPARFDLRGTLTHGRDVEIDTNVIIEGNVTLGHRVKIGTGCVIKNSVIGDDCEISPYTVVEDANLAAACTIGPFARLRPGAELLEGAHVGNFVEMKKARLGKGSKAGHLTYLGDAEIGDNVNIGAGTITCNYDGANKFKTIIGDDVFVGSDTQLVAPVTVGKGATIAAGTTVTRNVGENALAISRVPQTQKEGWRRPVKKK
Method: as §1

[7] = molecular target: Guanlyate kinase (UniProt Q0TBG1)
Sequence of Guanlyate kinase (Q0TBG1 whole entry): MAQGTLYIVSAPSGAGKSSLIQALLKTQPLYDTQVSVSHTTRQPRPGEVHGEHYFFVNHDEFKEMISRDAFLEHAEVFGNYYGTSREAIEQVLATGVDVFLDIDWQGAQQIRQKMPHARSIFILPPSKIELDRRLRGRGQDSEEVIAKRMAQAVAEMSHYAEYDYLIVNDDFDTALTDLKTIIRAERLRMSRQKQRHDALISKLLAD
Method: as §1

[8] = molecular target: MurA (UniProt Q3YX52)
Sequence of MurA (Q3YX52 whole entry): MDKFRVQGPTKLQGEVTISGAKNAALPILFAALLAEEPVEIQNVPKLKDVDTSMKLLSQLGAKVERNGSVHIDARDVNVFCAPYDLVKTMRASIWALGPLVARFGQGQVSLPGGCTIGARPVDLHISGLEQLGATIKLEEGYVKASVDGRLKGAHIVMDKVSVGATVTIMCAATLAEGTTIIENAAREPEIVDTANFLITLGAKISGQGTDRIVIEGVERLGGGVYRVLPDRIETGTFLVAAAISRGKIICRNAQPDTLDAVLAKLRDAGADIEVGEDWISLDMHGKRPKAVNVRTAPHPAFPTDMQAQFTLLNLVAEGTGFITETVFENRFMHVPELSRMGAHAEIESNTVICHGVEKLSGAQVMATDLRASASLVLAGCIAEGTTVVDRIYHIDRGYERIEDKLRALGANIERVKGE
Method: as §1

[9] = molecular target: T1, MurD (UniProt P14900)
T1 sequence (whole entry): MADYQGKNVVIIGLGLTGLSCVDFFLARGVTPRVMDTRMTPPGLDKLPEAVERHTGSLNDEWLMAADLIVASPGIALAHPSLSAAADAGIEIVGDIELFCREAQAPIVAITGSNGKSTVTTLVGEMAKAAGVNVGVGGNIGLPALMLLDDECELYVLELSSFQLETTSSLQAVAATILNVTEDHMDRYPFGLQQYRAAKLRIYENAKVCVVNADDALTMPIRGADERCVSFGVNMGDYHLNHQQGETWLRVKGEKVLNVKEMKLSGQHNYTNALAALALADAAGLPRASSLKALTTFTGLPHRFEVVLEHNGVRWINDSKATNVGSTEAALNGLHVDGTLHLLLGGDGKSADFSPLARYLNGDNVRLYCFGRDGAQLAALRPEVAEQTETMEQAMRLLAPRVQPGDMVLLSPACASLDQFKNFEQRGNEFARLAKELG
Method: as §1

[10] = molecular target: T2, MurF (UniProt P11880)
T2 sequence (whole entry): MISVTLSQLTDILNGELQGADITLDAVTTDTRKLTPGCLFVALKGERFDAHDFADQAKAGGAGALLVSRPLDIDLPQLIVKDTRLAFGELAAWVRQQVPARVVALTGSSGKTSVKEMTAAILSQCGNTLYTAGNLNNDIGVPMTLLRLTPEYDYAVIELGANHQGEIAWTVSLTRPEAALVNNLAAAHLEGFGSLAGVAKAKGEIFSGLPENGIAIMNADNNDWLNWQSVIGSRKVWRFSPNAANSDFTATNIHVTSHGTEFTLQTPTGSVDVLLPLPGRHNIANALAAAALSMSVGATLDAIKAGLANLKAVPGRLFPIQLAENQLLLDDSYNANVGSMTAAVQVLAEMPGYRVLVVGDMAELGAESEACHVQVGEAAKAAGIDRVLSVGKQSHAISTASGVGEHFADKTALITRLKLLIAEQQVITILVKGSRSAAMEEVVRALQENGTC
Method: as §1

[11] = tested on: RNA polymerase
Method: as §1

Structure (SMILES)	relative enzymatic activity [1]	relative enzymatic activity [2]	relative enzymatic activity [3]	relative enzymatic activity [4]	relative enzymatic activity [5]	relative enzymatic activity [6]	relative enzymatic activity [7]	relative enzymatic activity [8]	relative enzymatic activity [9]	relative enzymatic activity [10]	relative enzymatic activity [11]
CN(C)C1C(O)=C(C(N)=O)C(=O)C2(O)C(O)=C3C(=O)c4c(O)ccc(Cl)c4C(O)C3CC12.Cl (stereo not drawn)	0.59 ± 0.38	0.359 ± 0.13	1.03 ± 0.047	1.16 ± 0.26	0.64 ± 0.12	1.005 ± 0.0054	0.874 ± 0.1	0.133 ± 0.045	0.593 ± 0.41	0.937 ± 0.17	0.804 ± 0.072
CC(O)C1C(=O)N2C(C(=O)O)=C(SC3CNC(C(=O)N(C)C)C3)C(C)C12 (stereo not drawn)	0.734 ± 0.42	0.994 ± 0.1	1.45 ± 0.021	1.26 ± 0.3	0.719 ± 0.22	1.04 ± 0.19	0.973 ± 0.11	0.501 ± 0.29	0.487 ± 0.33	0.584 ± 0.82	1.09 ± 0.28
CCC1OC(=O)C(C)C(OC2CC(C)(OC)C(O)C(C)O2)C(C)C(OC2OC(C)CC(N(C)C)C2O)C(C)(O)CC(C)CN(C)C(C)C(O)C1(C)O (stereo not drawn)	1.09 ± 0.048	0.601 ± 0.15	1.06 ± 0.2	1.11 ± 0.15	0.712 ± 0.2	1.09 ± 0.14	1.04 ± 0.034	0.766 ± 0.061	0.572 ± 0.39	0.964 ± 0.17	0.843 ± 0.027
Cn1cc(-c2[nH]c3cc(NC(=O)[C@H](N)C4CCCCC4)cc4c3c2C=NNC4=O)cn1	0.0124 ± 0.018	0.0463 ± 0.061	0.703 ± 0.085	0.083 ± 0.099	≤ 0	0.899 ± 0.013	0.0166 ± 0.0039	0.348 ± 0.12	0.599 ± 0.43	1.13 ± 0.017	0.191 ± 0.029
CON=C(C(=O)NC1C(=O)N2C(C(=O)[O-])=C(CSc3nc(=O)c([O-])nn3C)CSC12)c1csc(N)n1.O.O.O.[Na+].[Na+] (stereo not drawn)	0.7 ± 0.45	0.48 ± 0.015	1.29 ± 0.4	1.13 ± 0.23	0.69 ± 0.18	0.996 ± 0.014	0.914 ± 0.065	0.124 ± 0.03	0.583 ± 0.4	0.955 ± 0.21	0.843 ± 0.073
CO/N=C(\C(=O)N[C@@H]1C(=O)N2C(C(=O)O)=C(CSc3nnnn3C)CS[C@H]12)c1csc(N)n1	1.08 ± 0.03	0.544 ± 0.23	0.749 ± 0.049	1.15 ± 0.25	0.827 ± 0.017	1.09 ± 0.046	0.883 ± 0.091	0.157 ± 0.032	0.611 ± 0.42	1.16 ± 0.11	0.8391 ± 0.00096
Oc1ccc(Cl)c2cccnc12	0.354 ± 0.41	0.534 ± 0.19	1.03 ± 0.24	1.12 ± 0.21	0.7986 ± 0.0017	0.9167 ± 0.0045	0.821 ± 0.036	0.442 ± 0.04	0.656 ± 0.46	1.02 ± 0.23	0.854 ± 0.1
CON=C(C(=O)NC1C(=O)N2C(C(=O)O)=C(C[N+]3(C)CCCC3)CSC12)c1csc(N)n1.[Cl-] (stereo not drawn)	0.384 ± 0.0047	0.431 ± 0.059	1.345 ± 0.0088	1.28 ± 0.35	0.724 ± 0.23	0.969 ± 0.022	1.02 ± 0.026	0.222 ± 0.0031	0.568 ± 0.37	0.962 ± 0.17	0.897 ± 0.023
